Assay [1] is described as follows: Wnt pathway potentiators raising nuclear beta-catenin – imaging, WNT3A-conditioned medium, mouse C2C12, NPC library, primary screen (AID 1117326; in the data active means nuclear beta-catenin stimulation mostly above about 4.2%, no sharp cut-off; inactive means mostly below about 10%). Particulars: stronger effect = higher value.
Assay [2] can be described thus: stimulators of insulin release from INS-1E, primary screen, cell-based, 5 mM glucose, NPC library (AID 1117329;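 active means compound raises insulin release from rat beta cells at 5 mM glucose, no numeric limit stated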). The conditions noted are these: rat INS-1E insulin secretion, at 10 µM, stronger effect = higher value.
Assay [3] in a line: growth inhibition of GSK3B-pretreated HCT116 cells – cell-based, CellTiter-Glo, 0.2 to 20 µM (AID 1117336;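 active means compounds lowering colon cancer cell viability after pretreatment blocking the GSK3B kinase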). The conditions noted are these: HCT116 viability after GSK3B inhibitor, at 20 µM, stronger effect = higher value.
The nature of assay [4]: inhibition of endothelial tube formation, primary screen, imaging, VEGF stimulated, CD31 staining, tube area, NPC library (AID 1117340;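 active means compound that reduces growth-factor-driven endothelial tube area in a mixed cell culture, no cutoff stated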). Particulars: VEGF-stimulated ADSC/ECFC co-culture, at 10 µM, stronger effect = higher value.
Assay [5] is described as follows: GLP1 release stimulators, primary, NCI-H716, NPC library (AID 1117341;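 active means compound raises GLP1 secretion from the human gut endocrine cells, with no numeric limit stated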). Particulars: NCI-H716 cells, at 10 µM, stronger effect = higher value.
Assay [6] is described as follows: HCT116 colon cancer cell growth inhibition, primary screen, CellTiter-Glo luminescence, NPC library (AID 1117342;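 active means compounds that lower survival of HCT116 colon cancer cells in the luminescence readout, no numeric limit stated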). Particulars: at 20 µM (top of the series). For orientation: In ATP-based viability assays light output follows the ATP content of the culture.
A short description of assay [7]: reduced SW480 viability measured with CellTiter-Glo, NPC library, primary (AID 1117343;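 active means compounds that lower viability of the colon cancer cells in the luminescence readout, with no numeric limit stated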). Particulars: CellTiter-Glo luminescence; at 20 µM (top of the series).
Assay [8] can be described thus: NPC library primary testing for decreased DLD-1 cell viability via CellTiter-Glo (AID 1117346;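 active means compounds that lower survival of DLD-1 colon cancer cells in the luminescence readout, no cutoff given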). The conditions noted are these: DLD-1 viability, CellTiter-Glo luminescence; at 20 µM (top of the series).
Assay [9] deals with 6-phosphogluconate dehydrogenase, decarboxylating (Homo sapiens) (UniProt P52209). As to the kind of experiment: inhibition of human phosphogluconate dehydrogenase – biochemical, recombinant enzyme, NADPH absorbance, primary screen (AID 1159550;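 active means at least 20% inhibition of 6-phosphogluconate dehydrogenase activity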). The conditions noted are these: recombinant 6PGD, NADPH absorbance 341 nm; at 10 µM; stronger effect = higher value.
Chain of 6-phosphogluconate dehydrogenase, decarboxylating (Homo sapiens) (P52209 whole entry, looked up): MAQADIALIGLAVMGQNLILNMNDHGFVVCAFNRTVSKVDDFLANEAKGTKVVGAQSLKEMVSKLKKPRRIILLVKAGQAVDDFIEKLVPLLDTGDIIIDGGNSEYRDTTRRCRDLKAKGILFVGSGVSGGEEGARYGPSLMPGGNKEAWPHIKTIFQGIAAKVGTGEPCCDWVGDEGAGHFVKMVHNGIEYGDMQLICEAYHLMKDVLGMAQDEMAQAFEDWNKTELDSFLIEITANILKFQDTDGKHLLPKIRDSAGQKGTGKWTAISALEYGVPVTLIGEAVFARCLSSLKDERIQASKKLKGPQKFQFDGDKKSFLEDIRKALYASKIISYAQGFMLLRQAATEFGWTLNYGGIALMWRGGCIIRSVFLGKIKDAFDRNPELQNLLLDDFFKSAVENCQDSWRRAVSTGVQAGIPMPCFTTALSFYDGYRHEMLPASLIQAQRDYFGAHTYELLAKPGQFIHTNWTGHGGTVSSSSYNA
Assay [10] can be described thus: viability loss with induced miR-34 in A549 – imaging, A549 dox-inducible miR-34, nuclei and caspase counts, primary screen (AID 1347080;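 active means compounds whose cell count with miR-34 switched on is under 0.7 times the count with it off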). Particulars: A549 miR-34 inducible, Hoechst nuclei count, 48 h.
For assay [11], the target named is NAD(+) hydrolase SARM1 (Homo sapiens) (UniProt Q6SZW1). As to the kind of experiment: blocking NAD cleavage by SARM1 SAM-TIR – cell lysate, NAD-Glo luminescence (AID 1508614;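 active means compound whose remaining NAD level is above about 45 nM, limit read from the data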). Particulars: SAM-TIR HEK293T lysate NADase, at 1 µM, stronger effect = higher value.
Chain of NAD(+) hydrolase SARM1 (Homo sapiens) (Q6SZW1 whole entry, looked up): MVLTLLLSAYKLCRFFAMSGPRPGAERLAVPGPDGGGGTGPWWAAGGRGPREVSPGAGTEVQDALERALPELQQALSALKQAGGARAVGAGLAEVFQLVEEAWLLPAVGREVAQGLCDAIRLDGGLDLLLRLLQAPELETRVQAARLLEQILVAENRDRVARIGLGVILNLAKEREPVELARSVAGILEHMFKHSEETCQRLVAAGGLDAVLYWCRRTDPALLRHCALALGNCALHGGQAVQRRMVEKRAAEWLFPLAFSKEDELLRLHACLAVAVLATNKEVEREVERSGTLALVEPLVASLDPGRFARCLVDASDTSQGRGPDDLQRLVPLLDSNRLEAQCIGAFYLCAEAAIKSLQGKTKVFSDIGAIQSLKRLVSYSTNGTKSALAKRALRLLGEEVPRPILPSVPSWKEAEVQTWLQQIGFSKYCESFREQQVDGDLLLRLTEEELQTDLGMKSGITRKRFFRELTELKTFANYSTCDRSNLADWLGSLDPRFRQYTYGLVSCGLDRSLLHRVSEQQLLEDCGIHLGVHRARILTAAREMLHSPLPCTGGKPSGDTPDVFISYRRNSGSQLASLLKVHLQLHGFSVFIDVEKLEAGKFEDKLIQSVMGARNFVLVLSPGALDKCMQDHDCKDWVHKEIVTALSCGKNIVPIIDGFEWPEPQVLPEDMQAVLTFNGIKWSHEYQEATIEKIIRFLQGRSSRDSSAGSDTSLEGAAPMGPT
A short description of assay [12]: EMT-state selective cytotoxicity in co-culture – imaging, PC-3E GFP, TEM4-18 mCherry, primary screen (AID 1345086;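 active means compounds killing one labelled cell type while sparing the other, by normalised counts and ratio limits, not self-fluorescent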;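 on all read-outs here: cells exposed to compound for 72 h before imaging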;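 on red/green cell ratio (normalised): normalised mesenchymal count divided by normalised epithelial count so high means epithelial killing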). Particulars: PC-3E GFP / TEM4-18 mCherry co-culture, imaging cell counts, at 1 µM; for red/green cell ratio (normalised): actives lie on both sides, counts scaled to control wells, 1 = unselective.
The nature of assay [13]: MELAS cybrid and Rieske KO viability enhancers – cell-based, MELAS cybrids, Rieske KO mouse fibroblasts, CellTiter-Glo, primary screen (AID 1508586;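 active means mean z-score across replicates of 1.96 or higher in either the MELAS or the Rieske mutant cell line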;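 further: z relative to plate mean and SD of compound and empty wells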). The conditions noted are these: low glucose.
For the next assay, the system named is F380Y. The assay can be described thus: BK channel mutant inhibitors and activators – cell-based, U2OS BacMam, thallium flux, beta subunits, selectivity assay, profiling panel (AID 1259406).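 Further: initial slope of Thallos dye fluorescence rise after thallium is added; log ratio against the mean of 0.3% DMSO vehicle wells on the same plate.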 Particulars: U2OS BacMam BK variants, at 30 µM.
The test system of another assay is F380Y/beta1. The description is as above. Particulars: U2OS BacMam BK variants, at 30 µM.
Another assay has as its system F380Y/beta2Delta. The description is as above. The conditions noted are these: U2OS BacMam BK variants, at 30 µM.
In another assay the test system is F380Y/beta4. The description is as above. The conditions noted are these: U2OS BacMam BK variants, at 30 µM.
For assay [14], the target named is Calcium-activated potassium channel subunit alpha-1 (Homo sapiens) + Leucine-rich repeat-containing protein 26 (Homo sapiens) (UniProt Q12791+Q2I0M4). Described as above. The conditions noted are these: U2OS BacMam BK variants, F380Y/Slo1WT/gamma1, at 30 µM.
Chain of Calcium-activated potassium channel subunit alpha-1 (Homo sapiens) + Leucine-rich repeat-containing protein 26 (Homo sapiens) (Q2I0M4 whole entry, looked up, one chain of several): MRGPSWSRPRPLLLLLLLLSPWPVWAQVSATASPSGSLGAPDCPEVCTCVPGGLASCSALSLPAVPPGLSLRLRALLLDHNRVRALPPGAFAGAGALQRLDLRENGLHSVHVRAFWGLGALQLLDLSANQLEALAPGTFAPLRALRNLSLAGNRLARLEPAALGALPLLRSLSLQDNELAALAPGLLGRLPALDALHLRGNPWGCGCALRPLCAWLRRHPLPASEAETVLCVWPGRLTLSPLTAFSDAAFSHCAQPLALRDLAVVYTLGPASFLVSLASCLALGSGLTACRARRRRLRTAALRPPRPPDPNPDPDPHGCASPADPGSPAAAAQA
Another assay relates to R275C. The assay is described as above. The conditions noted are these: U2OS BacMam BK variants, at 30 µM.
The mark [15] stands for this setting: measured here: epithelial PC-3E GFP cell survival.
Setting [16] is: measured here: mesenchymal TEM4-18 mCherry cell survival.
Where [17] appears, read: MELAS cybrid survival, CellTiter-Glo 48 h, stronger effect = higher value.
Where [18] appears, read: Rieske KO mouse fibroblast survival, CellTiter-Glo 72 h.

SMILES strings stand for the structures. “And” between values parts separate entries of the source, which are not always exact repeats. Equal entries are not always repeated. The source made the active and inactive calls.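 How the source made its calls, unless noted: active means thallium flux through the channel raised or lowered by more than 3 SD from vehicle-only wells, actives on both sides; inactive means the rest.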

`CC[C@H]1CN2CCc3cc(OC)c(OC)cc3[C@@H]2C[C@@H]1C[C@H]1NCCc2cc(OC)c(OC)cc21`: the nuclear beta-catenin stimulation in assay [1] (at 10 µM) is 12.4% (inactive); in assay [1] (stimulation, at 2 µM), 9.1%. The insulin secretion stimulation in assay [2] is 13.4% (inactive). The viability decrease in [3] was 82.1% (active). The tube area decrease in assay [4] was 110% (active). Further, the GLP1 secretion stimulation in assay [5] was 2.4% (inactive). The inhibition of viability in [6] is 84.8% (active). For the same compound, the viability decrease (inhibition) is 115% (active) in assay [7] and 97% (active) in assay [8]. Also, the inhibition (commonly the change of the read-out against control, counted positive when it falls) in assay [9] was 6.15% (inactive). Moreover, the fold change is 1.04 (inactive) and 0.853 (inactive) in assay [10] (stronger effect = lower value, cell number ratio, induced over uninduced); 1.32 and 1.38 in [10] (measured here: relative caspase fold change +Dox/-Dox). Moreover, the cell count is 1340 and 1650 in [10] (measured here: total cells with miR-34 induction, stronger effect = lower value); 1300 and 1930 in assay [10] (measured here: total cells without miR-34 induction). The remaining NAD in [11] was 10 nM (inactive).

As for `CCCCCCCCCCCCCCNCCO`, the nuclear beta-catenin stimulation in assay [1] (at 10 µM) was 10.8% (inactive); in assay [1] (stimulation, at 2 µM), 10.6%. The insulin secretion stimulation in [2] is -1.5% (inactive). Also, the viability decrease in [3] is 62.8% (active). Moreover, in assay [4], the tube area decrease was 103% (active). For the same compound, the GLP1 secretion stimulation in [5] is 34.8% (active). Further, the inhibition of viability in assay [6] was 32.6% (inactive). The results for the viability decrease (inhibition) in assay [7] and in assay [8] were 121% (active) and 103% (active), respectively.

As for `Cc1coc2ccccc2c1=O`, the nuclear beta-catenin stimulation in assay [1] (at 10 µM) is 1.5% (inactive); in assay [1] (stimulation, at 2 µM), 2.3%. Moreover, the insulin secretion stimulation in assay [2] is -2.4% (inactive). In assay [3], the viability decrease was 2.8% (inactive). In assay [4], the tube area decrease is 13.7% (inactive). The GLP1 secretion stimulation in assay [5] is 3.1% (inactive). In addition, the inhibition of viability in assay [6] is -12.2% (inactive). Also, the results for the viability decrease (inhibition) in assay [7] and in assay [8] were 24.7% (inactive) and -7.5% (inactive), respectively. Moreover, the inhibition in [9] is 1.24% (inactive).

Take `CC1=C(CC(=O)O)c2cc(F)ccc2/C1=C\c1ccc(S(C)=O)cc1` (configuration not stated): the nuclear beta-catenin stimulation in assay [1] (at 10 µM) was -1.5% (inactive); in [1] (stimulation, at 2 µM), 0.2%. Besides, the insulin secretion stimulation in assay [2] is 0.2% (inactive). For the same compound, the viability decrease in assay [3] is -51.5% (inactive). Besides, in assay [4], the tube area decrease is 15.7% (inactive). For the same compound, the GLP1 secretion stimulation in assay [5] was -1.1% (inactive). Also, the inhibition of viability in assay [6] was -9.1% (inactive). Moreover, the viability decrease (inhibition) in assay [7] is 15% (inactive); in assay [8], -23.3% (inactive). Besides, in assay [9], the inhibition is 2.79% (inactive). The red/green cell ratio (normalised) in assay [12] is 1.2 (inactive). The normalised cell number in assay [12] (setting [15]) was 0.35; in [12] (setting [16]), 0.43. The z-score in assay [13] (setting [17]) is -0.637 (inactive); in [13] (setting [18]) it was 0.215. In addition, the remaining NAD in assay [11] was 10 nM (inactive). Further, the log fold change Tl+ flux in the assay on F380Y is 0.0356 (inactive); with F380Y/beta1, 0.0787 (inactive); in the assay with F380Y/beta2Delta, 0.0561 (inactive); in the assay on F380Y/beta4, 0.0346 (inactive); in assay [14], 0.0386 (inactive); in the assay with R275C, -0.0121 (inactive).

In the case of `COC(=O)c1ccc(O)cc1`, the nuclear beta-catenin stimulation in assay [1] (at 10 µM) is 1.3% (inactive); in assay [1] (stimulation, at 2 µM) it was 0.3%. In addition, the insulin secretion stimulation in assay [2] is -1.8% (inactive). For the same compound, in assay [3], the viability decrease is -8.75% (inactive). In addition, the tube area decrease in assay [4] is 4.5% (inactive). In [5], the GLP1 secretion stimulation is 0.6% (inactive). Also, in [6], the inhibition of viability is -9.8% (inactive). Also, the viability decrease (inhibition) is 18.8% (inactive) in assay [7] and -6.75% (inactive) in [8].

`CCC(C)(C)C(=O)O[C@H]1C[C@@H](C)C=C2C=C[C@H](C)[C@H](CC[C@@H]3C[C@@H](O)CC(=O)O3)[C@H]21`: the nuclear beta-catenin stimulation is 15.9% (inactive) in assay [1] (at 10 µM) and 7.6% in assay [1] (stimulation, at 2 µM). Further, the insulin secretion stimulation in [2] is 13.1% (inactive). Also, the viability decrease in [3] is 95.1% (active). Also, in assay [4], the tube area decrease was 91% (active). In assay [5], the GLP1 secretion stimulation was 28% (active). The inhibition of viability in [6] was 86% (active). In addition, the results for the viability decrease (inhibition) in [7] and in assay [8] were 119% (active) and 77.8% (active), respectively. For the same compound, the inhibition in [9] is 2.59% (inactive). Also, the red/green cell ratio (normalised) in [12] was 0.86 (inactive). Also, the normalised cell number in [12] (setting [15]) worked out at 0.75; in [12] (setting [16]) it was 0.65. The z-score in assay [13] (setting [17]) is -2.63 (inactive) and -1.16 (inactive); in assay [13] (setting [18]), -0.283 and -0.755. Also, the remaining NAD in assay [11] was 10 nM (inactive). Also, the log fold change Tl+ flux in the assay with F380Y was 0.085 (inactive); in the assay with F380Y/beta1, 0.0381 (inactive); with F380Y/beta2Delta, 0.0908 (active); in the assay on F380Y/beta4, -0.0747 (inactive); in assay [14], 0.0806 (active); in the assay with R275C, 0.0702 (inactive).
